Most compounds without a hit are left out; they make up all but 1.2% or so of the library.
NPR2 activator: GC-B (human) receptor activation; P20594; HEK293-GC-B cells, CNP EC30, cGMP TR-FRET; 0% at EC30 CNP, 100% saturating CNP; activation, % at 10 µM; 370,000 compounds, 0.11% hits; AID 1920062;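 active = activation at 10 µM reaching about 35% in either raw or pattern-adjusted values, limit read from the data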
NPR1 activator: GC-A (human) enzyme activation; HEK293 GC-A cells, cGMP TR-FRET, EC30 ANP; 0% at EC30 ANP, 100% saturating ANP; AID 1671463; activation, % at 10 µM; P16066; 370,000 compounds, 0.14% hits; in the data active = activation above about 40%
Neddyl block: blocks human cullin neddylation; TR-FRET cullin neddylation, biochemical; inhibition, % at 25 µM; 360,000 compounds, 0.58% hits; in the data active = inhibition above about 36%
TLR4 MyD88 comp: blocks binding of human TLR4 to MyD88 | O00206+Q99836 | HeLa CL3-4 TLR4/MyD88 BLA complementation, FRET ratio | inhibition, % at 8.4 µM | 200,000 compounds, 0.18% hits; in the data active = inhibition above about 25%
NOD2-RIPK2 inh: inhibitors of human NOD2-RIPK2 interaction; CHO BLA complementation NOD2-RIPK2, CCF4 ratio; inhibition, % at 4.98 µM; 360,000 compounds, 0.38% hits; AID 624267; in the data active = inhibition above about 21%
TLR9-MyD88 inh: TLR9-MyD88 interaction inhibition | CHO BLA complementation TLR9-MyD88, CCF4 FRET ratio | inhibition, % at 4.98 µM | 340,000 compounds, 0.21% hits | AID 504734;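 active = inhibition above the mean over all tested compounds plus 3 SD, cut at about 21% in these data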
Neddyl conf: cullin neddylation inhibition, confirmation; 1,800 compounds, 13% hits; calls only at 25 µM; TR-FRET cullin neddylation biochemical assay; AID 652217; shares compounds with Neddyl block; in the data active = inhibition above about 40%;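 note: neddylation substrate is the cullin 1 ring ligase complex with SKP2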
Each line names hits and unclear results; the compound was inactive in the other large screens (follow-up assays come after a bar, where shown).

COc1ccc(-c2cn3cccnc3n2)cc1NC(=O)C1CCCC1	Neddyl block 40.2 | Neddyl conf inactive
COCCN(C(=O)COC(=O)c1cc(C)n(-c2ccccc2)c1C)c1c(N)n(Cc2ccccc2)c(=O)[nH]c1=O	none (no result: TLR4 MyD88 comp)
O=C(NC1CCCCN(Cc2ccc(Cl)cc2)C1=O)C(c1ccccc1)c1ccccc1 (configuration not stated)	none (no result: Neddyl block, TLR4 MyD88 comp, NOD2-RIPK2 inh, TLR9-MyD88 inh)
CN(C)C(=O)c1ccc(NC(=O)c2cc(-c3ccco3)nc3ccccc23)cc1	Neddyl block 53 (not shown: TLR4 MyD88 comp)
COc1ccc(CN2C(=O)[C@]3(NCCc4c3[nH]c3ccc(OC)cc43)c3cc(F)ccc32)cc1	none (no result: Neddyl block, TLR4 MyD88 comp, NOD2-RIPK2 inh, TLR9-MyD88 inh)
O=c1[nH]c2cc3c(cc2cc1CN(Cc1ccccc1)Cc1nnnn1Cc1ccco1)OCCO3	none
CCN(CC)C(=O)c1sc2nc(-c3ccccn3)[nH]c(=O)c2c1C	none (no result: TLR4 MyD88 comp)
CNC(=O)c1c(NC(=O)c2ccco2)sc2c1CCCC2	Neddyl block 45 (not shown: TLR4 MyD88 comp)
Cc1cc(-c2cccs2)c2c(N)c(C(=O)c3ccc4c(c3)OCO4)sc2n1	none
CCOC(=O)/C=c1\s/c(=C\c2ccc(-c3ccccc3)cc2)c(=O)n1CC(=O)NCc1ccc2c(c1)OCO2	none (not shown: Neddyl block)
COCCN(C(=O)COC(=O)c1cc2ccccc2cc1OC)c1c(N)n(Cc2ccccc2)c(=O)[nH]c1=O	Neddyl block 52.0 (no result: TLR4 MyD88 comp) | Neddyl conf active
Cc1ccccc1NC(=O)c1cccc(C(=O)Nc2ccccc2C)n1	none (not shown: Neddyl block, TLR4 MyD88 comp)
CCCCNC(=O)C[C@H]1C[C@@]2(C(=O)OC)C(=C[C@H](C(C)C)O[C@@H]2C2CC2)N(Cc2ccc(Cl)cc2Cl)C1=O	none (no result: Neddyl block, TLR4 MyD88 comp, NOD2-RIPK2 inh, TLR9-MyD88 inh)
COC(=O)[C@]12C[C@H](CC(=O)NCc3cccs3)C(=O)N(Cc3ccco3)C1=C[C@H](C(C)C)O[C@@H]2C1CC1	none (no result: Neddyl block, TLR4 MyD88 comp, NOD2-RIPK2 inh, TLR9-MyD88 inh)
CCOC(=O)Cc1csc(NC(=O)/C=C/c2ccc(Cl)cc2)n1	Neddyl block 38 (no result: TLR4 MyD88 comp) | Neddyl conf inactive
O=[N+]([O-])c1ccc(/C=C/C2=NN(c3ccccc3)C(c3ccco3)C2)cc1 (configuration not stated)	none
Cc1cc(NS(=O)(=O)c2ccc(NC(=O)c3cc4c(=O)n5ccccc5nc4s3)cc2)nc(C)n1	Neddyl block 66 | Neddyl conf active
O=C(Nc1ccccc1)Nc1nnc([C@@H]2C[C@H](O)[C@@H](CO)O2)s1	none (no result: TLR4 MyD88 comp, TLR9-MyD88 inh)
O=C(C1=NN(c2ccccc2)C2C(=O)N(c3ccccc3)C(=O)C12)c1ccccc1 (configuration not stated)	none
CNc1cncc(C(=O)O)c1	Neddyl block 40.2
COc1ccc2[nH]c(=O)c(CN(Cc3nnnn3Cc3ccc(F)cc3)CC3CCCO3)cc2c1 (configuration not stated)	Neddyl block 45.7 | Neddyl conf inactive
Cc1cc(=O)[nH]c(SCC(=O)NC2CCCCCC2)n1	none (no result: TLR4 MyD88 comp)
CC(C)CN(C(=O)COC(=O)c1ccccc1NCc1ccco1)c1c(N)n(Cc2ccccc2)c(=O)[nH]c1=O	Neddyl block 62.9 (no result: TLR4 MyD88 comp) | Neddyl conf inactive
Cc1cc(-c2ccccc2)nc2oc(C(=O)NN)c(N)c12	Neddyl block 43 (no result: TLR4 MyD88 comp) | Neddyl conf active
Oc1ccc2c(c1)oc1cc(O)ccc12	Neddyl block 41 | Neddyl conf inactive
C/C(=C/c1nc(N)n(Cc2ccccc2)c1Cc1ccccc1)Cn1[nH]c(=O)n(-c2ccccc2)c1=O	none (no result: Neddyl block, TLR4 MyD88 comp, NOD2-RIPK2 inh, TLR9-MyD88 inh)
COc1ccc(/C=N/Nc2nc(-c3cccnc3)nc3ccccc23)c(OC)c1	Neddyl block 41 (no result: TLR4 MyD88 comp) | Neddyl conf active
COC(=O)C1=C(C)N(Cc2ccc(C(F)(F)F)cc2)C(=NCc2ccccc2C(F)(F)F)NC1c1cccc(Cl)c1 (configuration not stated)	none (no result: Neddyl block, TLR4 MyD88 comp, NOD2-RIPK2 inh, TLR9-MyD88 inh)
CN(C)S(=O)(=O)c1cccc(NC(=O)c2cc3c(=O)n4ccccc4nc3s2)c1	Neddyl block 61
